Drawing on PubChem BioAssay AID463173 (ICCB-Longwood Screening Facility, Harvard Medical School, 2010), this text covers survival for 97 molecules.

Among all 52,000 compounds or so, about 1,700 (3.3%) were called active. No stated cut-off is given here; in the data, active means survival mostly below about 52% (no sharp cut-off); inactive means mostly above about 56%. Shown is part of a subset that was picked to be rich in actives.

The subject of this assay is Wild type. Nature of the assay: S. aureus survival, RN4220 and DeltatarO strains – OD600, teichoic acid synthesis inhibitors, primary screen (AID 463173). The settings on record: S. aureus RN4220 wild type/DeltatarO growth, OD600, 18 h, stronger effect = lower value, screened at 18.75 µg/mL (by protocol).
In the case of `CCOc1cc(C2CC(=O)Nc3cc4c(cc32)OCCO4)ccc1O` (configuration not stated), the survival was 78% (inactive).

As for `O=C(CSc1nc2c([nH]c3ccccc32)c(=O)n1-c1ccccc1)N1CCc2ccccc21`, the survival was 73% (inactive).

For the molecule `CCc1nn2c(-c3ccco3)ccnc2c1-c1ccccc1`, the survival was 89% (inactive).

Turning to `CCOc1ccc(CNC23CN4CN(CN(C4)C2)C3)cc1`, the survival was 99% (inactive).

In the case of `Cc1cccc(C(=O)Nc2ccc(N3CCN(c4ccc(F)cc4)CC3)c(C(=O)O)c2)c1`, the survival is 63% (inactive).

As to `COc1ccc(N(C(=O)COc2ccc(Br)cc2)S(=O)(=O)c2ccc(C)cc2)cc1`, the survival is 87% (inactive).

On to `COc1ccccc1OCCCn1c(C2CC(=O)N(c3ccccc3Cl)C2)nc2ccccc21` (configuration not stated), for which the survival was 93% (inactive).

As for `CCC(=O)Nc1ccc(CC)cc1-c1nc2ccccc2n(CC(=O)c2ccc(OC)cc2)c1=O`, the survival is 74% (inactive).

Take `O=C(NCc1ccc(F)cc1)C(=O)NCC(c1ccc2c(c1)OCO2)N1CCOCC1` (configuration not stated): the survival is 88% (inactive).

In the case of `COc1ccccc1C(=O)Nc1ccc(OCc2cc(=O)n3ccc(C)cc3n2)cc1`, the survival was 85% (inactive).

With `CC1=C(C(=O)Nc2cccc(Cl)c2C)C2(CCCCCC2)OC1=O`, the survival is -2% (active).

With `Cc1ccc2oc(-c3cc(N=C/C=C/c4ccc5c(c4)OCO5)ccc3O)nc2c1`, the survival is 113% (inactive).

`CN(C)c1cc(Nc2ccc(Cl)cc2)c2c3c(onc13)-c1ccccc1C2=O`: the survival was 96% (inactive).

Regarding `COc1ccc(CC(=O)Nc2cc(-c3cn4cccnc4n3)ccc2C)cc1OC`, the survival is 85% (inactive).

`Cc1ccccc1NC(=O)c1ccc(F)c(S(=O)(=O)N(C)Cc2ccccc2)c1`: the survival is 66% (inactive).

For `O=C(NCCCN1CCN(c2ccccc2F)CC1)c1cc2c(s1)-c1ccccc1OC2`, the survival is 11% (active).

As for `N#CSc1ccc2nc(N)sc2c1`, the survival is 93% (inactive).

Turning to `COc1cccc(N2CC(NC(=O)COc3ccc4ccccc4c3)CC2=O)c1` (configuration not stated), the survival was 94% (inactive).

In the case of `CCOc1ccc(N2C(=O)c3n[nH]c(-c4cccs4)c3C2c2cccc(F)c2)cc1` (configuration not stated), the survival was 60% (inactive).

For `Cc1ccc2c(CNCCc3ccc(Cl)cc3)c(C(=O)O)n(Cc3ccc(F)cc3)c2c1`, the survival was 4% (active).

`Cc1ccc(C(C)C)c(OCC(=O)Nc2ccc3c(c2)nc(CCNC(=O)c2ccco2)n3C)c1`: the survival is 88% (inactive).

Consider `CN(Cc1ccccc1)c1nc(-c2ccc(F)cc2)cc(C(F)(F)F)n1`, for which the survival is 80% (inactive).

In the case of `COc1ccccc1NC(=O)CCn1nc(-c2ccccc2)c2ccccc2c1=O`, the survival is 4% (active).

In the case of `Clc1ccccc1-c1nnc(-c2ccccc2CNc2ccc(Br)cc2)o1`, the survival was 91% (inactive).

As to `Cc1cc(C)cc(OCC(=O)Nc2c(C(=O)c3ccccc3)oc3ccccc23)c1`, the survival was 78% (inactive).

As for `COc1cccc(C(=O)c2sc(Nc3ccc(C)cc3C)c(S(=O)(=O)c3ccccc3)c2N)c1`, the survival was 94% (inactive).

As to `COC(=O)c1c(NC(=O)CCCOc2cccc(C)c2)sc2c1CCC2`, the survival was 12% (active).

For the molecule `CCOc1ccc(CCNC(=O)c2cc3cc4cc(OC)ccc4nc3s2)cc1OCC`, the survival is 117% (inactive).

For `O=C(CN1CCCN(Cc2ccccc2Cl)S1(=O)=O)NCc1ccccc1`, the survival is 78% (inactive).

In the case of `CCOc1ccc(S(=O)(=O)Nc2ccc3oc4c(c3c2)CC(C)CC4)cc1` (configuration not stated), the survival is 60% (inactive).

Consider `COc1ccc(CNC(=O)c2cnc3cc(C)ccn3c2=O)cc1`, for which the survival is 85% (inactive).

As for `CCOC(=O)c1cc(C)n(CC2CCC(C(=O)Nc3cccc(C(C)=O)c3)CC2)c1C` (configuration not stated), the survival is 79% (inactive).

In the case of `C=CCc1cccc2cc(-c3nc4ccc(C(=O)O)cc4[nH]3)c(=O)oc12`, the survival was 83% (inactive).

As for `O=C(Nc1cc(C(F)(F)F)ccc1Cl)c1cnn(-c2ccccc2)c1-n1cccc1`, the survival is -3% (active).

Regarding `Nc1ncnc2sc3c(c12)CCCC3`, the survival is 109% (inactive).

`Cc1ccc(C)c(NC(=O)CSc2nc3ccccc3nc2N2CCOCC2)c1`: the survival was 76% (inactive).

With `COc1ccc(OC)c(CNC(=O)C2CCN(S(=O)(=O)c3cn(C)cn3)CC2)c1`, the survival is 82% (inactive).

In the case of `Cc1sc(NC(=O)C2c3ccccc3Oc3ccccc32)c(C(=O)OC(C)C)c1C`, the survival is 62% (inactive).

For `Cc1ccc(CS(=O)(=O)c2ncc(Cl)c(C(=O)Nc3nc4ccc(C)cc4s3)n2)cc1`, the survival is 26% (inactive).

With `COc1ccc(Cn2c(=O)sc3ccccc32)cc1`, the survival is 111% (inactive).

In the case of `Cc1ccc(NC(=O)c2ccc(Br)cc2)c(C(=O)c2ccccc2)c1`, the survival was -2% (active).

Consider `Cc1ccc(C)c(NC(=O)c2nc(S(=O)(=O)Cc3ccc(F)cc3)ncc2Cl)c1`, for which the survival is 109% (inactive).

Consider `Cc1cc(=O)[nH]c(SCC(=O)N(c2ccccc2)c2ccccc2)n1`, for which the survival is 103% (inactive).

On to `COC(=O)c1c(NC(=O)CCCOc2cccc(C)c2)sc2c1CCC(C)C2` (configuration not stated), for which the survival was 4% (active).

`COc1ccc(CNCCC(c2ccc3c(c2)OCO3)c2ccccc2OC)cc1` (configuration not stated): the survival was 25% (inactive).

Turning to `COC(=O)c1cc2oc3ccccc3c2n1Cc1ccc(C)cc1`, the survival is 82% (inactive).

As for `CC(C)CCNC(=O)CCCN1C(=O)c2ccccc2Sc2ncccc21`, the survival was 85% (inactive).

Take `Clc1cccc(N2CCN(c3ncnc4c3nc3n4CCCC3)CC2)c1`: the survival was 117% (inactive).

With `COc1cccc(CNc2ncnc3c2nnn3C)c1`, the survival is 79% (inactive).

As for `CCOC(=O)c1ccc(NC(=O)CN2C(=O)c3cccnc3Sc3ccccc32)cc1`, the survival was 66% (inactive).

As to `CCOc1ccccc1Nc1ncnc2c1cnn2-c1ccc(C)cc1`, the survival was 76% (inactive).

As to `CC1Cc2cc(S(=O)(=O)CCC(=O)NCc3ccccc3Cl)ccc2N1C(=O)C1CC1` (configuration not stated), the survival is 72% (inactive).

In the case of `Cn1cnc(S(=O)(=O)N2CCC(C(=O)NCc3ccc(Cl)cc3)CC2)c1`, the survival is 95% (inactive).

As for `CN(C)c1oc(/C=C/c2ccc(F)cc2)nc1C#N`, the survival is 87% (inactive).

As for `CCOc1cc(CNC(=O)C(NS(=O)(=O)c2cccs2)C(C)C)cc(OCC)c1OCC` (configuration not stated), the survival was 65% (inactive).

Turning to `COc1ccc2[nH]cc(CCN=C(NC(=O)c3ccccc3C)Nc3nc(C)cc(C)n3)c2c1`, the survival is 41% (inactive).

As to `Cc1ccc(C)c(N2CCN(C(=O)NC3CCCCC3)CC2)c1`, the survival was 103% (inactive).

Take `CC(C)CS(=O)(=O)c1oc(-c2ccc(F)cc2)nc1S(=O)(=O)c1ccccc1`: the survival is 3% (active).

Consider `COc1ccc(-c2noc(CN(C)S(=O)(=O)c3c(C)cc(C)cc3C)n2)cc1OC`, for which the survival is 78% (inactive).

As to `S=c1nc[nH]c2c1oc1ccccc12`, the survival was 96% (inactive).

In the case of `Cc1ccc(S(=O)(=O)NCC(c2ccc(N(C)C)cc2)N2CCc3ccccc32)cc1C` (configuration not stated), the survival was 129% (inactive).

Regarding `Cc1ccc(-c2nc3ccc(Cl)cn3c2Nc2ccc3c(c2)OCCO3)o1`, the survival is 88% (inactive).

On to `Cc1ccc(CCNC(=O)c2nn(C)c3c2CSc2ccccc2-3)cc1`, for which the survival was 90% (inactive).

On to `CN1CCc2c(sc3nc(=S)[nH]c(N)c23)C1`, for which the survival is 109% (inactive).

With `Cc1ccccc1CNC(=O)C(=O)NCC(c1cccs1)S(=O)(=O)c1ccc(Cl)cc1` (configuration not stated), the survival is 74% (inactive).

Turning to `CSc1cccc(-n2nnc(-c3nsc(NC(=O)c4cccs4)n3)c2C)c1`, the survival is 80% (inactive).

In the case of `CCOC(=O)NNC(=O)C1CCC(C)CC1` (configuration not stated), the survival is 64% (inactive).

Take `CCc1ccc(-c2cc(C)no2)cc1S(=O)(=O)Nc1cc(OC)c(OC)c(OC)c1`: the survival is 83% (inactive).

Consider `Cc1cc(Nc2cccc(F)c2)n2nc(-c3ccco3)nc2n1`, for which the survival was 69% (inactive).

With `CCC(C)S(=O)(=O)c1oc(-c2ccc(F)cc2)nc1S(=O)(=O)c1ccc(F)cc1` (configuration not stated), the survival is 49% (inactive).

Turning to `COc1cccc(-c2nc(SCc3cc(=O)c4ccc(C)c(C)c4[nH]3)n[nH]2)c1`, the survival was 97% (inactive).

As for `Cc1ccc(Sc2ccc(N3CCCC(C(=O)Nc4ccc(F)cc4)C3)nn2)cc1` (configuration not stated), the survival is 60% (inactive).

Take `Cc1cccc(-c2nc(CCNC(=O)c3ccc(Br)o3)cs2)c1`: the survival was 69% (inactive).

`COc1cc(CNCCSc2nnnn2C)ccc1OCc1c(F)cccc1Cl`: the survival is 73% (inactive).

In the case of `COc1ccc2cc(C(=O)NCc3ccc4c(c3)CCN4C(=O)c3ccc(F)cc3)[nH]c2c1`, the survival is 68% (inactive).

In the case of `COc1ccc(Cn2ccc3nc(C)c(C(=O)Nc4ccc(OC)cc4OC)cc3c2=O)cc1`, the survival is 0% (active).

As to `CCOc1ccccc1CNC(=O)CCn1ccc2cc(S(=O)(=O)N3CCC(C)CC3)ccc21`, the survival was 69% (inactive).

Take `CCCCN1C(C(=O)c2ccccc2)=C(OC(C)=O)c2ccccc2S1(=O)=O`: the survival was -2% (active).

Turning to `COc1ccc(C)cc1S(=O)(=O)Nc1cccc(-c2ccc(N3CCC(C)CC3)nn2)c1`, the survival is -4% (active).

Take `CCOCN(C(=O)Cn1c(CC(C)C)nc2ccccc21)c1c(C)cccc1CC`: the survival was 5% (active).

Consider `Cc1ccc(-c2c(C(=O)N(C)Cc3ccccc3)oc(=O)c3ccccc23)cc1`, for which the survival was 11% (active).

With `CCn1ccc2cc(S(=O)(=O)N3CCC(C(=O)NCC(C)c4ccccc4)CC3)ccc21` (configuration not stated), the survival is 87% (inactive).

`Cc1cc(C)n(-c2nc3ccccc3nc2N2CCN(c3cccc(C)c3C)CC2)n1`: the survival is -1% (active).

Turning to `Cc1ccc(Cl)cc1NC(=O)Nc1cccc(OCc2cc(=O)n3ccccc3n2)c1`, the survival was 64% (inactive).

For `Cc1ccnc(NC(c2ccccc2F)c2ccc3cccnc3c2O)c1` (configuration not stated), the survival was -8% (active).

Regarding `COc1ccc(-c2cc(C(F)(F)F)nc(SCC(=O)N3CCCCC3)n2)cc1OC`, the survival was 90% (inactive).

With `CCc1ccc(S(=O)(=O)NCc2nc3cccnc3n2Cc2ccccc2Cl)cc1`, the survival is 83% (inactive).

`COc1ccc(Cl)cc1NC(=O)C1CCN(c2ncnc3c2nc2n3CCCCC2)CC1`: the survival was 82% (inactive).

Take `CCOc1ccc(C(=O)N2CCC(c3ccncc3)CC2)cc1`: the survival was 78% (inactive).

With `COc1ccccc1CNC(=O)CCn1cnc2ccccc2c1=O`, the survival was -6% (active).

Consider `Cc1ccc(Cn2c(CN3CCC(C(=O)O)CC3)cc3ccccc32)cc1`, for which the survival is 82% (inactive).

As for `COc1ccccc1CNC(=O)CSc1ncc2c(n1)-c1cc(Cl)ccc1N(Cc1ccccc1)S2(=O)=O`, the survival was 73% (inactive).

`Nc1nn(-c2ccccc2)nc1C(=O)OCc1ccccc1Br`: the survival is -2% (active).

As for `COc1cc(OC)c(NS(=O)(=O)c2c(C(=O)N3CCC(C)CC3)c(C)n(C)c2C)cc1Cl`, the survival was -1% (active).

Turning to `Cc1coc2c(C)c3oc(=O)c(CCC(=O)NCCc4ccccc4)c(C)c3cc12`, the survival is 84% (inactive).

For `COc1cccc(C(=O)Nc2cccc(OCc3cc(=O)n4cccc(C)c4n3)c2)c1`, the survival was 134% (inactive).

Turning to `COc1ccc(C(=O)N(Cc2cc(OC)c(OC)c(OC)c2)C2CCS(=O)(=O)C2)cc1Cl` (configuration not stated), the survival is 86% (inactive).
